Assay results as given in PubChem BioAssay (Tox21).
“And” between values parts separate entries of the source, which are not always exact repeats. Equal values may be shown once. A number with no mark means an inactive call. Records with an inconclusive call do not appear. Where a call stands in place of a potency, no number is given. The source made the active and inactive calls. Unless noted, calls come from the whole dose curve; as a rule, active = well fitted curve in the direction sought with a large enough effect in the repeat runs; inconclusive = weak or mixed curves; inactive = no such curve, though single readings can be large; an effect the other way counts as inactive or inconclusive.

How the values were obtained:
[1] = biological target: Progesterone receptor (Homo sapiens) (UniProt P06401); assay: qHTS assay to identify small molecule agonists of the progesterone receptor (PR) signaling pathway (AID 1346784; calls by dose curve; note: nearly all actives have a fitted effect of over 30% in size); settings: PR-UAS-bla HEK293T, beta-lactamase FRET ratio, 16 h; series mostly up to 92.4 µM
In short: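 PR-UAS-bla HEK 293T cells carrying a UAS-driven beta-lactamase reporter were seeded in medium with 2% charcoal-stripped FBS, preincubated 6 hr at 37C, then exposed to compounds in DMSO for 16 hr; agonism was read by LiveBLAzer B/G FRET fluorescence.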

[2] = biological target: Progesterone receptor (Homo sapiens) (UniProt P06401); assay: qHTS assay to identify small molecule antagonists of the progesterone receptor (PR) signaling pathway (AID 1346795; active = well fitted inhibition curve with a large enough effect in the signal ratio in the repeat runs, not every such curve was filed as active; the % refers to the signal ratio; note: potency is the fitted concentration of half-maximal effect); settings: PR-UAS-bla HEK293T, beta-lactamase FRET ratio, 16 h; series mostly up to 92.4 µM
In short: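 PR-UAS-bla HEK293T cells carrying a UAS-driven beta-lactamase reporter were plated in medium with 2% charcoal-stripped FBS and rested 6 hr at 37C. Compounds were added with 1 nM R5020 (final) for 16 hr, then FRET substrate loaded 2 hr at room temperature.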

[3] = qHTS assay to identify small molecule antagonists of the progesterone receptor (PR) signaling pathway - cell viability counter screen (AID 1346798); settings: PR-UAS-bla HEK293T viability, CellTiter-Glo luminescence, 16 h; series mostly up to 92.4 µM; note: nearly all actives have a fitted effect of over 50% in size; note: potency is the fitted concentration of half-maximal effect
In short: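 PR-UAS-bla HEK293T cells in medium with 2% charcoal-stripped FBS were treated with compounds plus R5020 for 16 hr at 37C. Cell viability was then read by CellTiter-Glo luminescence after 30 min at room temperature in the same wells.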

[4] = qHTS assay to identify small molecule agonists of the progesterone receptor (PR) signaling pathway - cell viability counter screen (AID 1346799; calls by dose curve; note: nearly all actives have a fitted effect of over 45% in size; note: potency is the fitted concentration of half-maximal effect); settings: PR-UAS-bla HEK293T viability, CellTiter-Glo luminescence, 16 h; series mostly up to 92.4 µM
In short: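 PR-UAS-bla HEK293T cells, 3,000 per well in medium with 2% charcoal-stripped FBS, were preincubated 6 hr at 37C, then exposed to compounds for 16 hr; viability was read as CellTiter-Glo luminescence after 30 min at room temperature.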

[5] = qHTS assay to identify small molecule antagonists of the TGF-beta/Smad signaling pathway - cell viability counter screen (AID 1346824); settings: SBE-bla HEK293T viability, CellTiter-Glo luminescence; series mostly up to 76.8 µM; note: nearly all actives have a fitted effect of over 50% in size
In short: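 SBE-bla HEK 293T cells were plated overnight at 37 C, then given compounds in DMSO plus TGF-beta1 (added as 0.25 ng/mL solution) for 5 hr. After the bla read, CellTiter-Glo was added to the same wells and luminescence read after 30 min at room temperature.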

[6] = qHTS assay to identify small molecule agonists of the TGF-beta/Smad signaling pathway - cell viability counter screen (AID 1346829); settings: SBE-bla HEK293T viability, CellTiter-Glo luminescence, 5 h; series mostly up to 76.8 µM; note: top concentration of the series differs between compounds; nearly all actives have a fitted effect of over 45% in size
In short: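 Luminescence from CellTiter-Glo, read after a 30 min room-temperature incubation, gives cell viability of SBE-bla HEK 293T cells treated 5 hr with compounds at 37 C.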

[7] = qHTS assay to identify small molecule agonists of the TGF-beta/Smad signaling pathway (AID 1346859; active = well fitted activation curve with a large enough effect in the signal ratio in the repeat runs, not every such curve was filed as active; the % refers to the signal ratio); settings: SBE-bla HEK293T, TGF-beta/Smad beta-lactamase reporter, 5 h; series mostly up to 76.8 µM
In short: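 HEK 293T cells stably carrying a beta-lactamase reporter driven by the Smad binding element were seeded overnight, exposed to DMSO-dissolved compounds for 5 hr at 37 C, 5% CO2, then loaded with FRET substrate for 2 hr at room temperature.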

[8] = biological target: Thyrotropin-releasing hormone receptor (Homo sapiens) (UniProt P34981); assay: qHTS assay to identify small molecule antagonists of the thyrotropin-releasing hormone receptor (TRHR) signaling pathway (AID 1346877; active = well fitted inhibition curve with a large enough effect in the repeat runs, not every such curve was filed as active); settings: TRHR-HEK293, TRH-induced calcium fluorescence, antagonist mode; series mostly up to 51.3 µM
In short: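 Antagonist mode: after a 5 min room-temperature compound exposure, cells were stimulated with 1 nM (final) TRH. Dye-loaded TRHR-HEK293 cells were used, and calcium-dependent fluorescence was followed for 3 min, with 15-point titrations run in triplicate.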

[9] = biological target: Thyrotropin-releasing hormone receptor (Homo sapiens) (UniProt P34981); assay: qHTS assay to identify small molecule agonists of the thyrotropin-releasing hormone receptor (TRHR) signaling pathway (AID 1346891; calls by dose curve); settings: TRHR-HEK293 calcium fluorescence, agonist mode; series mostly up to 57.6 µM
In short: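 TRHR-expressing HEK293 cells were plated 18 h at 37 °C/5% CO2, loaded with calcium dye 2 h at 37 °C, then given compound in DMSO; fluorescence was read kinetically for 3 min at 1 s intervals.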

[10] = Human pregnane X receptor (PXR) small molecule agonists, qHTS cell viability counter screen (AID 1346977); settings: PXR-Luc HepG2 viability, CellTiter-Fluor, 24 h; series mostly up to 92.4 µM; note: nearly all actives have a fitted effect of over 50% in size; note: potency is the fitted concentration of half-maximal effect
In short: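 PXR-Luc HepG2 cells in medium with 5% charcoal-stripped FBS were pre-incubated 5hr, then exposed to compounds for 24hr at 37C. Viability was read in the same wells by CellTiter-Fluor fluorescence, reagent added after 23hr with a 1hr incubation.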

[11] = Caspase-3/7 induction in HepG2 cells by small molecules, qHTS assay (AID 1346978); settings: HepG2 caspase-3/7 activation, Caspase-Glo luminescence, 17 h; series mostly up to 92.4 µM; note: nearly all actives have a fitted effect of over 15% in size; note: potency is the fitted concentration of half-maximal effect
In short: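 Wild-type HepG2 cells (2,000/well) were settled 5 h at 37 C, 5% CO2, then exposed to compounds in DMSO for 17 h. Caspase-3/7 activity was read by luminescence 30 min after adding Caspase-Glo 3/7 reagent at room temperature.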

[12] = Caspase-3/7 induction in CHO-K1 cells by small molecules, qHTS cell viability counter screen (AID 1346979); settings: CellTiter-Fluor fluorescence, 17 h; series mostly up to 92.4 µM; note: nearly all actives have a fitted effect of over 35% in size
In short: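 Wild-type CHO-K1 cells were seeded at 1,500 per well, rested 5hr at 37 C, then exposed to compounds in DMSO. After 16hr, CellTiter-Fluor reagent was added and fluorescence read 1hr later as the viability measure.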

[13] = Caspase-3/7 induction in CHO-K1 cells by small molecules, qHTS assay (AID 1346980); settings: CHO-K1 caspase-3/7 induction, Caspase-Glo luminescence, 17 h; series mostly up to 92.4 µM; note: nearly all actives have a fitted effect of over 15% in size
In short: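 Wild-type cells were seeded at 1,500 per well and settled 5 hr at 37 C, 5% CO2, then exposed to DMSO-dissolved compounds for 17 hr. Caspase-Glo 3/7 reagent was added, and luminescence was read after 30min at room temperature.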

[14] = Caspase-3/7 induction in HepG2 cells by small molecules, qHTS cell viability counter screen (AID 1346981); settings: CellTiter-Fluor fluorescence, 17 h; series mostly up to 92.4 µM; note: nearly all actives have a fitted effect of over 30% in size; note: potency is the fitted concentration of half-maximal effect
In short: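 CellTiter-Fluor fluorescence measured viability in the same wells used for Caspase-Glo 3/7. HepG2 (wild type) at 2,000 cells/well were pre-incubated 5 hr, dosed, and given reagent at 16 hr, with 1 hr further at 37C.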

[15] = biological target: Nuclear receptor subfamily 1 group I member 2 (Homo sapiens) (UniProt O75469); assay: Human pregnane X receptor (PXR) small molecule agonists, qHTS assay (AID 1346982); settings: PXR-Luc HepG2, CYP3A4 luciferase reporter, 24 h; series mostly up to 92.4 µM; note: nearly all actives have a fitted effect of over 35% in size; note: potency is the fitted concentration of half-maximal effect
In short: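 Agonist mode: luminescence from ONE-Glo after 24 h compound exposure at 37C in HepG2 cells carrying hPXR-responsive CYP3A4 luciferase, plated in charcoal-stripped serum medium 5 h beforehand.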

[16] = biological target: Acetylcholinesterase (Homo sapiens) (UniProt P22303); assay: Acetylcholinesterase (AChE) small molecule antagonists: colormetric cell-based qHTS assay (AID 1347395; calls by dose curve; note: nearly all actives have a fitted effect of over 30% in size; note: potency is the fitted concentration of half-maximal effect); settings: SH-SY5Y cells AChE activity, colorimetric (Ellman); series mostly up to 115 µM
In short: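 SH-SY5Y cells, plated overnight at 37 C, were exposed to compounds for 30 min at 37 C and 5% CO2. Acetylthiocholine plus DTNB was then added, and thiocholine from endogenous AChE was quantified colorimetrically after 90 min at 37 C.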

[17] = biological target: Acetylcholinesterase (Homo sapiens) (UniProt P22303); assay: Acetylcholinesterase (AChE) small molecule antagonists: enzyme-based qHTS assay (AID 1347397; calls by dose curve; note: nearly all actives have a fitted effect of over 55% in size; note: potency is the fitted concentration of half-maximal effect); settings: Potency: AChE enzyme activity inhibition; series mostly up to 115 µM
In short: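 Tox21 library chemicals are tested in qHTS format against recombinant human AChE. The enzyme, dispensed at 50 mU/mL, sits with compound for 30 min at room temperature. A DTNB–acetylthiocholine cocktail follows, and colour is read after 10 min.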

[18] = biological target: Nuclear receptor subfamily 1 group I member 2 (Rattus norvegicus) (UniProt Q9R1A7); assay: Rat pregnane X receptor (rPXR) activation by small molecules, qHTS assay (AID 1346983); settings: rPXR luciferase reporter cells, One-Glo luminescence, 24 h; stronger effect = higher value; note: nearly all actives have a fitted effect of over 20% in size
In short: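 Cell-based rPXR luciferase reporter assay, 2,000 cells per well, rested 5hr at 37 C before compound addition in DMSO, then 24 hr at 37 C. One-Glo reagent was added and luminescence read after 30 min at room temperature.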

[19] = biological target: Nuclear receptor subfamily 1 group I member 2 (Homo sapiens) (UniProt O75469); assay: CYP3A4 induction through human pregnane X receptor (PXR) by small molecules, qHTS assay (AID 1346984); settings: DPX-2 HepG2 PXR, CYP3A4-luciferin luminescence, 24 h; series mostly up to 46.1 µM; note: nearly all actives have a fitted effect of over 40% in size
In short: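 Read-out is luminescence after One-Glo addition, following a 3 hr, 37C incubation with Luciferin-IPA CYP3A4 substrate (3uM final). Before that, compounds were on DPX-2 cells (HepG2 co-transfected with PXR element plus CYP3A4-promoter luciferase) for 24 hr at 37C.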

[20] = biological target: Nuclear receptor subfamily 1 group I member 2 (Homo sapiens) (UniProt O75469); assay: Human pregnane X receptor (PXR) activation by small molecules, qHTS assay (AID 1346985); settings: DPX-2 HepG2 CYP3A4-luciferase, 24 h; series mostly up to 38.3 µM; note: nearly all actives have a fitted effect of over 40% in size
In short: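 DPX-2 cells (HepG2 co-transfected with a PXR response element and a CYP3A4-promoter luciferase construct) were seeded at 2,000 per well, rested 5 hr at 37C, then exposed to DMSO-dissolved compounds for 24 hr. Activation was read as luciferase luminescence.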

Nuclear receptor subfamily 1 group I member 2 (Homo sapiens), sequence (O75469 whole entry, looked up): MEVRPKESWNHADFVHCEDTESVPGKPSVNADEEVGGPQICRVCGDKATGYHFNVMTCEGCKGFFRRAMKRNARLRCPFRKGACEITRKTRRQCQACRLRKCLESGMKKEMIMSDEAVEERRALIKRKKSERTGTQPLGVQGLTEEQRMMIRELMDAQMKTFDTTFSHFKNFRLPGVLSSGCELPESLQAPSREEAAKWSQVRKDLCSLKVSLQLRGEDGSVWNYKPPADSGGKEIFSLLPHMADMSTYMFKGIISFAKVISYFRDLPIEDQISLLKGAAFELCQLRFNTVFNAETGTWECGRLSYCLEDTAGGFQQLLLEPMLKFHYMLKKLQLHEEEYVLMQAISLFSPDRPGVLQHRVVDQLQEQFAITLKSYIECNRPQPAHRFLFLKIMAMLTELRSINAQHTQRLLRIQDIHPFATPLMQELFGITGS
Acetylcholinesterase (Homo sapiens), sequence (P22303 whole entry, looked up): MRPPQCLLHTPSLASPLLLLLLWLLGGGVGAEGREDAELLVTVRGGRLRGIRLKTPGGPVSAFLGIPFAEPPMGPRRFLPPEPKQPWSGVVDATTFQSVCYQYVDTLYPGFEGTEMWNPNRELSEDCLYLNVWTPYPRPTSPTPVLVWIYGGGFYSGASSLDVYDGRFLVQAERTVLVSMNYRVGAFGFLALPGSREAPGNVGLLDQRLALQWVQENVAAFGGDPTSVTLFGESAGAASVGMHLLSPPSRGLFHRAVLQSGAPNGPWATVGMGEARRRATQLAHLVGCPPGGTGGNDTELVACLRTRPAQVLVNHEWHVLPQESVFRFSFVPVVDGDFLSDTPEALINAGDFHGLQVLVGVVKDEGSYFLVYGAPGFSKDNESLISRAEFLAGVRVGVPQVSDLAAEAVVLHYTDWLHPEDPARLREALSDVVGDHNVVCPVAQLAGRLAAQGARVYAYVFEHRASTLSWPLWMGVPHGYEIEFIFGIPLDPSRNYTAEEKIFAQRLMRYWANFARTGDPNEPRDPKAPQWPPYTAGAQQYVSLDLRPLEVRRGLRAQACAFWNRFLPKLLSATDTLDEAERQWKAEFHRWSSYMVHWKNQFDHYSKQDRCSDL
Thyrotropin-releasing hormone receptor (Homo sapiens), sequence (P34981 whole entry, looked up): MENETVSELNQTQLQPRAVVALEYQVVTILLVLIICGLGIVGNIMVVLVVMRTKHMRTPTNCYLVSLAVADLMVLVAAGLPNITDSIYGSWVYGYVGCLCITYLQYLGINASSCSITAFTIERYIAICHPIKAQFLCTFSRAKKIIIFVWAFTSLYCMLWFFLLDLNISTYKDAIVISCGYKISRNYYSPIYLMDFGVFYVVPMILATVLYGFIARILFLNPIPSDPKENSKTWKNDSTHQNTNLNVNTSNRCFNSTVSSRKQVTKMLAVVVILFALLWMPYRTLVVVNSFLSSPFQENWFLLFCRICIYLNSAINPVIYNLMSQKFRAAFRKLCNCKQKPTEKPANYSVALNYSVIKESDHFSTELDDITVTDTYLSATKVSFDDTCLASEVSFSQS
Progesterone receptor (Homo sapiens), sequence (P06401 whole entry, looked up): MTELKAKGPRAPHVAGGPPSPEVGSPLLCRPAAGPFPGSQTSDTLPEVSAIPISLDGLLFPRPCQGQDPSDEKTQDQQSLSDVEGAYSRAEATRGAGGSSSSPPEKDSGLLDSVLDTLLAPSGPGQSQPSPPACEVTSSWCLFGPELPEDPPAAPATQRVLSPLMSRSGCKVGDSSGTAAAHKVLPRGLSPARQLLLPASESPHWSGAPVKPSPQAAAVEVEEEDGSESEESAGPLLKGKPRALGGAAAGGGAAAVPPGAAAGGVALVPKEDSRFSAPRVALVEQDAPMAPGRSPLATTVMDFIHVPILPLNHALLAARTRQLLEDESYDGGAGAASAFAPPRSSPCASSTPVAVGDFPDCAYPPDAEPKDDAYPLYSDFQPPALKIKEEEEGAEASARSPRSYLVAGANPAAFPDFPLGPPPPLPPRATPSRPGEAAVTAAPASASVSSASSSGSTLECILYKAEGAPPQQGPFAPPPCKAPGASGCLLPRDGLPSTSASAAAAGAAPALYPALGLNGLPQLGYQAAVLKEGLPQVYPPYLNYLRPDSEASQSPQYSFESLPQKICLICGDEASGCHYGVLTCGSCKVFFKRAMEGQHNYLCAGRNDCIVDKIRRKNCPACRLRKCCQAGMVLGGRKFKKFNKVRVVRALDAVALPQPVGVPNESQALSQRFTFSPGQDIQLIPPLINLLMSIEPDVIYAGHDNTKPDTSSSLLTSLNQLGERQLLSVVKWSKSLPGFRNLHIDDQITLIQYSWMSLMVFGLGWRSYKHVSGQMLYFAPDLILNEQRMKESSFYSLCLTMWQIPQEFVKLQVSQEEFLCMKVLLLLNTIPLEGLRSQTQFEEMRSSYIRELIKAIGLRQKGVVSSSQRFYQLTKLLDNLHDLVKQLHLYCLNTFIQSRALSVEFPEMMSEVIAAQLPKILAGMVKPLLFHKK
Nuclear receptor subfamily 1 group I member 2 (Rattus norvegicus), sequence (Q9R1A7 whole entry, looked up): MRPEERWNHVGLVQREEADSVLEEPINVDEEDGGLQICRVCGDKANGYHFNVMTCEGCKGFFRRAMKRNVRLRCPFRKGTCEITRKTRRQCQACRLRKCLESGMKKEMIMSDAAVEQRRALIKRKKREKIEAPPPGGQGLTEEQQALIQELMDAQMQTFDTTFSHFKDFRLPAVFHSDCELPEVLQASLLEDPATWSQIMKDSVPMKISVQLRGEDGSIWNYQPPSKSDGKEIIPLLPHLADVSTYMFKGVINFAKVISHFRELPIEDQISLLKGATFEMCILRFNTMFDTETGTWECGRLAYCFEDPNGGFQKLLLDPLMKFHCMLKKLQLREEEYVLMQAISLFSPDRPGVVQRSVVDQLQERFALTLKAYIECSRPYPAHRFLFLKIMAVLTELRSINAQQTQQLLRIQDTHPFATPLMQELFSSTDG

SMILES	Potency [1]	Potency [2]	Potency [3]	Potency [4]	Potency [5]	Potency [6]	Potency [7]	Potency [8]	outcome [9]	Potency [10]	Potency [11]	Potency [12]	Potency [13]	Potency [14]	Potency [15]	Potency [16]	Potency [17]	max activation [18]	Potency [19]	outcome [20]
ClC(Cl)=C(Cl)C(Cl)=C(Cl)Cl	inactive	inactive	inactive	inactive	inactive	inactive	inactive	inactive	inactive	inactive	inactive	inactive	inactive	inactive	inactive	inactive	inactive			
COP(=O)(NC(C)=O)SC (centres undefined)	inactive	inactive	inactive	inactive	inactive	inactive	inactive	inactive	inactive	inactive	inactive		inactive	inactive	inactive	inactive	inactive			
CCCCOCCOC(C)=O	inactive	inactive	inactive	inactive	inactive	inactive	inactive	inactive	inactive	inactive	inactive	inactive	inactive	inactive	inactive	inactive	inactive			
ClCC(Cl)CCl	inactive	inactive	inactive	inactive	inactive	inactive	inactive	inactive	inactive	inactive	inactive	inactive	inactive	inactive	inactive	inactive	inactive			
CC(C)(c1ccccc1)c1ccc(O)cc1	inactive	7.63 µM (active) and 9.69 µM (active)	inactive	inactive	inactive	inactive	inactive	inactive	inactive	inactive	60.6 µM (active)		inactive	inactive	27.1 µM (active) and 19.3 µM (active)	inactive	inactive			
CCOP(=O)(OCC)OCC	inactive	inactive	inactive	inactive	inactive	inactive	inactive	inactive	inactive	inactive	inactive	inactive	inactive	inactive	inactive	inactive	inactive			
CC[n+]1c(-c2ccccc2)c2cc(N)ccc2c2ccc(N)cc21	inactive	38.4 µM (active)	5.31 µM (active)	3.76 µM (active)	inactive	inactive	inactive	inactive	inactive	27.2 µM (active)	inactive		inactive	38.4 µM (active) and 23.7 µM (active)	inactive	31.6 µM (active) and 19.5 µM (active)	79.3 µM (active)	-4.94% and -4.01%	inactive	inactive
